# IL-1B inflam inh: inflammasome signaling inhibition, IL-1 beta readout; THP-1 LPS/ATP IL-1B secretion, AlphaLISA, 16 h; active compounds read low; actives 4.7% (n = 360,000); activity change, % at 57.5 µM; in the data active means activity change below about -50%; inconclusive means mostly about -30% to -49%
#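 Secreted IL-1B measured by AlphaLISA bead assay after 16 h compound exposure of THP-1 cells; compounds (final up to 57.5 uM) added 1 h before LPS (250 ng/mL) and ATP (1.25 mM) stimulation; lower signal means less secretion.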
# DT40 TDP1 no CPT: qHTS for Inhibitors of human tyrosyl-DNA phosphodiesterase 1 (TDP1): qHTS in cells in absence of CPT | DT40 Tdp1-/- hTDP1 cells, no CPT, ATP luminescence, 48 h | Potency, µM (series often up to 46.2 µM), inactives show top-dose activity change, negative = growth inhibition, hits mostly inhibitors | actives 15% (n = 420,000) | AID 686978, 2013; further: potency means the concentration at half of the fitted maximal effect; nearly all actives have a fitted effect of over 55% in size
#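 Growth of hTDP1-complemented DT40 Tdp1-knockout cells is measured by ATP luminescence after at least 48 hr compound exposure at 37 °C, with DMSO substituting for the 20 nM CPT used in the parallel screen.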
# HT1080NT lethal: kills 2HG-producing HT-1080-NT fibrosarcoma cells; Potency, µM (top dose mostly 46.1 µM), for the others: top-dose activity, negative = less viability, actives largely listed as cytotoxic; actives 1.6% (n = 360,000); HT-1080-NT fibrosarcoma viability, CellTiter-Glo ATP luminescence, 48 h;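 further: NT is the 2HG producing partner of a matched IDH1 knockdown line; potency means the concentration at half of the fitted maximal effect; 0% = DMSO-treated cells and -100% = media-only wells without cells; nearly all actives have a fitted effect of over 55% in size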
#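 HT-1080-NT; 750 cells/well; 5% FBS RPMI; 48 h compound, 37 degrees C; CellTiter-Glo luminescence; curve fitting and curve-class assignment.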
# DT40 TDP1 CPT: DT40-hTDP1 cell growth loss with CPT; chicken DT40 Tdp1-/-;hTDP1 cells + 20 nM CPT, ATP luminescence, 48 h; Potency, µM (highest dose often 46.2 µM), for inactives: top-dose activity change, negative = growth inhibition, actives largely listed as inhibitors; actives 12% (n = 420,000); AID 686979; further: potency means the concentration at half of the fitted maximal effect; nearly all actives have a fitted effect of over 55% in size
#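 Chicken DT40 Tdp1-/- cells complemented with human TDP1, 400 cells/well, exposed to compounds plus 20 nM camptothecin for at least 48 h at 37 C; viability read as ATP content by CellTiter-Glo luminescence.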
# HT1080 IDH1KD tx: kills HT-1080 cells with IDH1 knockdown; Potency, µM (highest dose often 46.1 µM), inactives show top-dose activity, negative = toxicity, hits mostly cytotoxic; HT-1080 IDH1 knockdown viability, ATP luminescence, 48 h; actives 2% (n = 360,000);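 further: potency means the concentration at half of the fitted maximal effect; 0% = DMSO wells and -100% = cell-free medium wells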
#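 CellTiter-Glo luminescence after 48 h compound exposure at 37 degrees C of IDH1-knockdown HT-1080 cells in 5% FBS RPMI. %Activity scaled between DMSO wells and cell-free media wells, with curves fitted and assigned curve classes.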
# Numbers without * were called inactive; ? = inconclusive; . = no result given; [ ] = another dose, or the depositor's remark. Shown are actives, neighbours in structure and some others; about 19% of the full set was active somewhere. Unless noted, the call rests on the fitted dose curve; in most records, active means well fitted curve in the direction sought with a large enough effect; inconclusive means small, poorly fitted or top-dose-only effect, or another doubt; inactive means no such curve, though single readings can be large; an effect the other way counts as inactive or inconclusive. Unless noted, on the % scale 0 is the no-effect control and ±100 the full control effect.
SMILES,IL-1B inflam inh,DT40 TDP1 no CPT,HT1080NT lethal,DT40 TDP1 CPT,HT1080 IDH1KD tx
CCC(=O)c1cc(Br)ccc1OCC(=O)N1CCN(S(=O)(=O)c2ccccc2)CC1,-58*,23µM*,0%,?,2%
CCOC(=O)C1=NOC(CN(c2ccccc2)S(=O)(=O)c2ccc(Cl)cc2)C1 (configuration not stated),17,5%,9%,6%,13%
CN(C)S(=O)(=O)c1cccc(CNCC2COc3ccccc3O2)c1 (configuration not stated),20,-5%,0%,-23%,1%
Cc1ccc(NC(=O)c2ccc(NS(=O)(=O)c3c(C)noc3C)cc2)cc1C,-18,?,0%,-30%,-6%
Cc1ccccc1Cn1c2ccccc2c2cnn(CC(=O)NCCc3ccccc3)c(=O)c21,.,?,.,16µM*,.
CC1(C)Cc2c(cnn2-c2ccccc2)C(=O)/C1=N\NC(=O)c1ccncc1,15,?,-9%,18µM*,-7%
CCCCCOc1ccc(CSC(=N)N)cc1[N+](=O)[O-],-105*,16µM*,21µM*,15µM*,16µM*
COc1cccc(CNc2nc3c(-c4cccc(C)c4)nnn3c3ccccc23)c1,.,?,.,-23%,.
O=C(Nc1ccc(Br)cc1F)c1ccc2nsnc2c1,4,8.2µM*,-1%,?,2%
O=C(NCCn1cc(SCc2ccccc2)c2ccccc21)c1cccs1,.,7.3µM*,.,15µM*,.
Cc1ccc(CCSc2ccc(C(C)C)cc2)cn1,-59*,26µM*,-1%,?,0%
CC(C)C[C@@H]1CC2=C(C(=O)OC(C)(C)O2)[C@H](CCc2ccccc2)O1,63,?,-24%,?,0%
COc1cccc(NC(=O)CN(C)C(=O)c2cccc(S(=O)(=O)N3CCN(c4ccc(F)cc4)CC3)c2)c1,10,16µM*,-16%,16µM*,-10%
CN(C)C1=NC[C@H](Cc2ccccc2)N1CCCC1CCCC1,?,21µM*,21µM*,16µM*,?
CC1(OC(=O)CCc2ccccc2)C(=O)C=C2C=C(c3ccc(C#N)cc3)N(Cc3ccccc3)C=C2C1=O (configuration not stated),4,?,-3%,18µM*,?
Cc1c(Cc2ccccc2)sc(/N=C/c2c(O)ccc3ccccc23)c1C(N)=O,19,?,?,23µM*,?
COc1ccc(Cl)cc1Nc1nc(-c2sc(NC(=O)c3ccco3)nc2C)cs1,-8,?,4%,?,-17%
COC(=O)c1ccc(C(=O)OC)c(NC(=O)c2cccnc2)c1,11,-3%,1%,31%,11%
O=C(NC1(C(F)(F)F)C(=O)Nc2c1c(=O)[nH]c(=O)n2-c1ccc(F)cc1)c1ccccc1 (configuration not stated),.,-23%,.,-15%,.
Cc1c(CNCCC2=CCCCC2)c(C(=O)O)c(C)n1Cc1ccccc1,-3,?,1%,?,0%
COC(=O)c1cc(-c2c(C)oc3cc(OC)ccc3c2=O)c(C)o1,0,18µM*,7%,12µM*,4%
COCCNCCCOc1ccc(C(C)(C)c2ccccc2)cc1,-23,?,-1%,?,4%
Cc1ccc2[nH]c(=O)c(CN(Cc3cccs3)Cc3nnnn3Cc3ccco3)cc2c1,.,18µM*,.,?,.
Cc1noc(-c2ccc(Cl)cc2)c1C(=O)O/N=C(\N)c1ccc(C(C)(C)C)cc1,-66*,?,?,?,?
O=C(COc1ncnc2sccc12)Nc1ccc(F)cc1F,-7,5%,2%,2%,9%
SMILES,IL-1B inflam inh,DT40 TDP1 no CPT,HT1080NT lethal,DT40 TDP1 CPT,HT1080 IDH1KD tx
Cc1ccc(N(Cc2cccs2)C(=O)c2ccccc2Cl)cc1,.,18µM*,.,13µM*,.
CN(C)CCCN(C(=O)c1ccc(S(=O)(=O)N2CCCCC2)cc1)c1nc2cc3c(cc2s1)OCO3,-63*,?,-17%,23µM*,-4%
COc1ccc(S(=O)(=O)N2CCN(c3ccccc3)CC2)cc1-c1noc(C)n1,.,-9%,.,11%,.
CCC(CC)C(=O)Nc1cc(OC)c(OC)cc1C(=O)O,24,18µM*,15%,16µM*,20%
COc1cc(Cl)ccc1OC1(C)CCN(Cc2ccccc2OC(F)F)C1 (configuration not stated),-5,21µM*,-15%,21µM*,-17%
O=c1n(Cc2ccccc2)c(O)c2n1Cc1ccccc1N=C2c1ccc(C(F)(F)F)cc1,56,?,0%,?,-12%
Cc1ccc(S(=O)(=O)N2CCOCC2)cc1NC(=O)Nc1ccc([N+](=O)[O-])cc1,-3,?,0%,?,7%
Cc1ccc(-c2noc(CSc3nnc(Cc4ccccc4)n3-c3cccc(C)c3)n2)cc1,?,18µM*,1%[9.24 µM],?,?
CCCCCCCCCC(=O)NNC(=O)c1c(O)c2ccccc2n(CC)c1=O,17,8.2µM*,-1%,?,-16%
Cc1cc(C)c2nc(N(CCCN(C)C)C(=O)c3ccc(S(=O)(=O)N4CCCCCC4)cc3)sc2c1,-96*,?,16µM*,?,16µM*
Cc1ccc(C(=O)N/C(=C\c2ccc(-c3ccccc3[N+](=O)[O-])o2)C(=O)NCCCN(C)C)cc1,5,5.8µM*,-5%,5.2µM*,-20%
CC(C)Oc1cc(F)ccc1-c1cc(C(=O)Nc2cccc(C(F)(F)F)c2)[nH]n1,-22,?,16µM*,16µM*,?
CCOC(=S)SCC(=O)Nc1ncc(C)s1,-98*,23µM*,?,?,18µM*
Cc1c(NC(=O)c2ccc(-c3ccc([N+](=O)[O-])cc3Cl)o2)c(=O)n(-c2ccccc2)n1C,-6,14%,-9%,-3%,-17%
O=C(COC(=O)C1CCCC1)Nc1ncc(Cl)cc1Cl,11,0%,-1%,-4%,4%
CN(Cc1cccc(F)c1)C(=O)c1ccc(S(=O)(=O)N2CCCCCC2)cc1,-66*,?,-1%,?,-5%
CCOCCCNC(=O)c1ccc(N2CC3CC(C2)c2cccc(=O)n2C3)c(NC(=O)Nc2cccc(OC)c2)c1 (configuration not stated),-10,-23%,6%,6%,0%
CC(C)N(Cc1ccccc1)C(=S)NC1CCCCC1,-1,?,6%,-6%,-6%
CN(C)c1ccc(/C=C2/NC(=O)NC2=O)cc1,-7,?,-2%,-18%,2%
COc1ccc(C(C(=O)Nc2ccc(C(C)C)cc2)N(Cc2ccco2)C(=O)CC2NC(=O)NC2=O)cc1 (configuration not stated),-70*,?,-14%,?,-11%
COc1ccc(C(=O)n2nnc3ccccc32)cc1OC,24,-27%,-4%,?,-4%
COc1ccccc1CN1C(=O)C(Cc2ccccc2)ON=C1c1ncccc1C (configuration not stated),0,?,-20%,?,-4%
CCCc1cc(=O)oc2cc(OCC(=O)NCCc3c[nH]c4ccccc34)ccc12,-21,16µM*,?,23µM*,?
